Measurements from PubChem BioAssay (EPA / NIEHS).
Calls of active or inactive are those of the source. The calls were made as follows: active = hit-call score of the fitted dose curve at least 0.9, where 1 is the maximum; inactive = score below 0.9.

Experiments:
[1] = ATG_M_32_CIS: Attagene CIS-FACTORIAL HepG2 Assay for M32 Transcription Factor (Internal Marker) (AID 2282949); details: HepG2 Attagene cis-factorial M32 reporter, mRNA; actives raise or lower the signal;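 also: background control marker of the multiplexed CIS panel rather than a real target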
In short: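 Using DMSO as baseline, bidirectional curve fits were applied to reporter mRNA signals. These came from transiently transfected HepG2 cells exposed for 24 h, with RNA analysed by RT-PCR, FAM primer extension, HpaI digestion and CE.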

[2] = ATG_M_06_CIS: Attagene CIS-FACTORIAL HepG2 Assay for M06 Transcription Factor (Internal Marker) (AID 2282950); details: HepG2 Attagene CIS-FACTORIAL M06 internal marker reporter; actives raise or lower the signal
In short: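 Internal background marker within multiplexed cis-reporter HepG2 system. Cells transiently transfected, dosed 24 h; reporter mRNA measured by RT-PCR, HpaI digestion and capillary electrophoresis. Bidirectional fit relative to DMSO.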

[3] = target: Hypoxia-inducible factor 1-alpha (Homo sapiens) (UniProt Q16665); test: ATG_HIF1a_CIS: Attagene CIS-FACTORIAL HepG2 Assay for human Hypoxia Inducible Factor 1 (HIF1A) (AID 2282951); details: HepG2 Attagene cis-factorial HIF1a reporter transcription; actives raise or lower the signal
In short: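 Endogenous-TF cis reporter readout, human HepG2 cells, 24 h incubation; mRNA detected via RT-PCR and capillary electrophoresis fluorescence; DMSO-normalised bidirectional fitting.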

[4] = target: Hepatocyte nuclear factor 6 (Homo sapiens) (UniProt Q9UBC0); test: ATG_HNF6_CIS: Attagene CIS-FACTORIAL HepG2 Assay for human Hepatocyte Nuclear Factor 6 (HNF6) (AID 2282952); details: HepG2 Attagene cis-factorial HNF6 reporter transcription; actives raise or lower the signal
In short: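 Endogenous factor activity read in transiently transfected HepG2 via promoter-regulated reporter transcripts. RNA harvested 24 h post-dosing, reverse-transcribed, PCR-amplified, FAM-labelled, HpaI-digested and resolved by capillary electrophoresis; fitted in both directions against DMSO.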

[5] = target: Heat shock factor protein 1 (Homo sapiens) (UniProt Q00613); test: ATG_HSE_CIS: Attagene CIS-FACTORIAL HepG2 Assay for human Heat Shock Transcription Factor 1 (HSE) (AID 2282953); details: HepG2 HSE cis-reporter, Attagene RNA transcription; actives raise or lower the signal
In short: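 HepG2 cells transfected with cis-promoter reporter units sensing endogenous transcription factor activity; reporter mRNA quantified 24 h post-dose by RT-PCR and capillary electrophoresis of 6-FAM-labelled products. Bidirectional fitting against DMSO.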

[6] = ATG_MRE_CIS: Attagene CIS-FACTORIAL HepG2 Assay for human Metal Responsive Element (MRE) (AID 2282954); details: HepG2 MRE cis-reporter transcription, Attagene multiplex; actives raise or lower the signal
In short: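 RT-PCR/capillary electrophoresis readout of reporter mRNA, 24 h post-dosing, in HepG2 cells transfected with multiplexed cis-regulated reporter constructs. Gain or loss of signal fitted bidirectionally against DMSO baseline.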

[7] = ATG_PXRE_CIS: Attagene CIS-FACTORIAL HepG2 Assay for human Pregnane X Receptor Element (PXRE) (AID 2282957); details: HepG2 Attagene CIS-FACTORIAL PXRE reporter, mRNA; actives raise or lower the signal
In short: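 Reporter transcripts under endogenous PXR-responsive cis-regulation quantified from total RNA of transfected HepG2 cells 24 h post-dosing, via RT-PCR with fluorescent primer extension and capillary electrophoresis. Gain or loss of signal fitted against DMSO baseline.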

[8] = ATG_PPRE_CIS: Attagene CIS-FACTORIAL HepG2 Assay for human Peroxisome Proliferator-activated Response Element (PPRE) (AID 2282958); details: HepG2 PPRE cis-element reporter, Attagene transcription factor profiling; actives raise or lower the signal
In short: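 After human HepG2 hepatoma cells were transiently transfected with cis-promoter reporter constructs, they were exposed to test chemicals for 24 hours. Reporter RNA was then reverse-transcribed, PCR-amplified, FAM-labeled, HpaI-digested and quantified by capillary electrophoresis.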

[9] = ATG_RORE_CIS: Attagene CIS-FACTORIAL HepG2 Assay for human RAR-related Orphan Receptor Element (RORE) (AID 2282959); details: HepG2 Attagene cis-factorial RORE reporter, mRNA; actives raise or lower the signal
In short: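 Measured here: transcript induction of a cis-regulated reporter in HepG2 cells transiently transfected via FuGene 6. After 24 h, RNA was processed by RT-PCR and fluorescent capillary electrophoresis; DMSO defined baseline activity.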

[10] = ATG_Sox_CIS: Attagene CIS-FACTORIAL HepG2 Assay for human SRY-box transcription factor (SOX) (AID 2282960); details: HepG2 Attagene cis-factorial SOX reporter, mRNA; actives raise or lower the signal
In short: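 Using transiently transfected HepG2 cells, reporter transcription driven by cis elements was assessed 24 h after dosing. Signal was fluorescence of capillary-separated RT-PCR products, with DMSO defining baseline activity.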

[11] = target: Transcription factor Sp1 (Homo sapiens) (UniProt P08047); test: ATG_Sp1_CIS: Attagene CIS-FACTORIAL HepG2 Assay for human Specificity Protein 1 (Sp1) (AID 2282961); details: HepG2 Sp1 cis-reporter transcription, actives raise or lower the signal
In short: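 After transient transfection of HepG2 cells with cis-promoter reporter units and 24 h chemical treatment, reporter transcripts were quantified by RT-PCR and capillary electrophoresis fluorescence. Gain- and loss-of-signal fitted against DMSO.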

[12] = ATG_SREBP_CIS: Attagene CIS-FACTORIAL HepG2 Assay for human Sterol Regulatory Element Binding (SREBP) (AID 2282962); details: HepG2 Attagene cis-factorial SREBP reporter, mRNA; actives raise or lower the signal
In short: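 In this cis-format assay, HepG2 liver cells express reporters controlled by promoter elements responsive to native transcription factors. Exposure lasts 24 h; reporter mRNA fluorescence from capillary electrophoresis gives the signal, fitted bidirectionally against DMSO.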

[13] = target: Signal transducer and activator of transcription 3 (Homo sapiens) (UniProt P40763); test: ATG_STAT3_CIS: Attagene CIS-FACTORIAL HepG2 Assay for human Signal Transducer and Activator of Transcription 3 (STAT3) (AID 2282963); details: HepG2, Attagene cis-factorial STAT3 reporter transcription; actives raise or lower the signal
In short: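 Readout: fluorescent reporter mRNA fragments resolved by capillary electrophoresis. Setup: HepG2 transfected with MRTUs reporting endogenous transcription-factor activity, dosed 24 h. Gain or loss of signal fitted bidirectionally against DMSO control.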

[14] = ATG_TA_CIS: Attagene CIS-FACTORIAL HepG2 Assay for human TA Basal Promoter (AID 2282964); details: HepG2 Attagene CIS-factorial TA basal promoter reporter; actives raise or lower the signal
In short: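 HepG2 cells transiently transfected with multiple reporter units under cis promoter elements, reporting endogenous transcription factor activity; this endpoint tracks the TA basal promoter as background control. Reporter mRNA after 24 h dosing measured by RT-PCR/capillary electrophoresis; bidirectional fits versus DMSO.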

[15] = ATG_TCF_b_cat_CIS: Attagene CIS-FACTORIAL HepG2 Assay for human T-Cell-Factor with beta-catenin (TCF/b-cat) (AID 2282965); details: HepG2 TCF/beta-catenin cis-reporter transcription, actives raise or lower the signal
In short: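 HepG2 cells transiently transfected with cis-promoter-driven multiplexed reporter units; reporter mRNA measured 24 h after dosing by RT-PCR, FAM labelling, HpaI digestion and capillary electrophoresis. Bidirectional fitting relative to DMSO baseline.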

[16] = ATG_TAL_CIS: Attagene CIS-FACTORIAL HepG2 Assay for human TAL Basal Promoter (AID 2282966); details: HepG2 Attagene cis-factorial TAL promoter reporter; actives raise or lower the signal;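 also: background control endpoint measuring basal TAL promoter reporter mRNA not a specific factor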
In short: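 Background-control endpoint: basal TAL promoter reporter transcripts in transiently transfected HepG2, measured 24 h after dosing. Read-out by RT-PCR with fluorescent primer extension and capillary electrophoresis; gain or loss of signal fitted relative to DMSO.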

[17] = ATG_TGFb_CIS: Attagene CIS-FACTORIAL HepG2 Assay for human Transforming Growth Factor (TGF) (AID 2282967); details: HepG2 Attagene CIS TGFb reporter, mRNA transcription; actives raise or lower the signal
In short: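 HepG2 cells transiently transfected with cis-promoter-driven multiple reporter units measure endogenous TF activity; reporter mRNA quantified at 24 h by RT-PCR, FAM labeling, HpaI digestion and capillary electrophoresis. Bidirectional fit vs DMSO.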

[18] = ATG_VDRE_CIS: Attagene CIS-FACTORIAL HepG2 Assay for human Vitamin D Receptor Element (VDRE) (AID 2282968); details: HepG2 VDRE cis-reporter transcription, actives raise or lower the signal
In short: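 Transient MRTU transfection of HepG2, 24 h compound exposure. Readout: reporter transcripts via RT-PCR and capillary electrophoresis, fluorescence. Bidirectional fit vs DMSO.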

[19] = ATG_PBREM_CIS: Attagene CIS-FACTORIAL HepG2 Assay for human Phenobarbital-responsive Enhancer Module (PBREM) (AID 2282955); details: HepG2 PBREM cis-reporter, Attagene multiplexed transcription; actives raise or lower the signal
In short: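 Readout: reporter mRNA, fluorescent RT-PCR fragments separated by capillary electrophoresis. System: HepG2 transiently transfected with cis-regulated reporter units. Exposure: 24 h. Analysis: bidirectional, DMSO baseline.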

[20] = target: Paired box protein Pax-6 (Homo sapiens) (UniProt P26367); test: ATG_Pax6_CIS: Attagene CIS-FACTORIAL HepG2 Assay for human Paired Box 6 (PAX6) (AID 2282956); details: HepG2 CIS-FACTORIAL PAX6 reporter transcription, RNA readout; actives raise or lower the signal
In short: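 DMSO-referenced bidirectional fits of reporter mRNA fluorescence; HepG2 with transient cis-promoter MRTUs, 24 h post-dose, RT-PCR plus capillary electrophoresis detection.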

Measured: AC50

Sequence of Transcription factor Sp1 (Homo sapiens) (P08047 whole entry, looked up): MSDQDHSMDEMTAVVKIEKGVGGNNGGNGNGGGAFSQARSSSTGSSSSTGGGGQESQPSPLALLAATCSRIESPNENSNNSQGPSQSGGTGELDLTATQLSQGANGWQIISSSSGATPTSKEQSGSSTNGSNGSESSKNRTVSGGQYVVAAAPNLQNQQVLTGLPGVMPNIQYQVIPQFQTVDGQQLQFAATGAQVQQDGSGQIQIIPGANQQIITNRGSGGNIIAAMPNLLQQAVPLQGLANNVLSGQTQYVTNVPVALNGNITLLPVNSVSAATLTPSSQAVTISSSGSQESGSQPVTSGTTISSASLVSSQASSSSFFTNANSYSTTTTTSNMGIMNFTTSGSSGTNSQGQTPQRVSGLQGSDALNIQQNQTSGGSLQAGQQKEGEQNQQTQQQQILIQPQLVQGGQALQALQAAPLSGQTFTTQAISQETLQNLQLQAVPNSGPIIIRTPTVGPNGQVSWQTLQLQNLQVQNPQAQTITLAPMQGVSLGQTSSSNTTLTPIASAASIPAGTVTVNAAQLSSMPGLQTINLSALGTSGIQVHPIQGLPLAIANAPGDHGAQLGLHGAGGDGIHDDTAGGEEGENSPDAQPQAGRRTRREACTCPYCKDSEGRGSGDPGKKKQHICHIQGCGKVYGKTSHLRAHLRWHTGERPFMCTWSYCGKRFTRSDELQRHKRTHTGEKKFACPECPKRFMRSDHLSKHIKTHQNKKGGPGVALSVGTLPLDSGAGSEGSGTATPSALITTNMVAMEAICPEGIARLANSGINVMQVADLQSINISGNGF
Sequence of Hypoxia-inducible factor 1-alpha (Homo sapiens) (Q16665 whole entry, looked up): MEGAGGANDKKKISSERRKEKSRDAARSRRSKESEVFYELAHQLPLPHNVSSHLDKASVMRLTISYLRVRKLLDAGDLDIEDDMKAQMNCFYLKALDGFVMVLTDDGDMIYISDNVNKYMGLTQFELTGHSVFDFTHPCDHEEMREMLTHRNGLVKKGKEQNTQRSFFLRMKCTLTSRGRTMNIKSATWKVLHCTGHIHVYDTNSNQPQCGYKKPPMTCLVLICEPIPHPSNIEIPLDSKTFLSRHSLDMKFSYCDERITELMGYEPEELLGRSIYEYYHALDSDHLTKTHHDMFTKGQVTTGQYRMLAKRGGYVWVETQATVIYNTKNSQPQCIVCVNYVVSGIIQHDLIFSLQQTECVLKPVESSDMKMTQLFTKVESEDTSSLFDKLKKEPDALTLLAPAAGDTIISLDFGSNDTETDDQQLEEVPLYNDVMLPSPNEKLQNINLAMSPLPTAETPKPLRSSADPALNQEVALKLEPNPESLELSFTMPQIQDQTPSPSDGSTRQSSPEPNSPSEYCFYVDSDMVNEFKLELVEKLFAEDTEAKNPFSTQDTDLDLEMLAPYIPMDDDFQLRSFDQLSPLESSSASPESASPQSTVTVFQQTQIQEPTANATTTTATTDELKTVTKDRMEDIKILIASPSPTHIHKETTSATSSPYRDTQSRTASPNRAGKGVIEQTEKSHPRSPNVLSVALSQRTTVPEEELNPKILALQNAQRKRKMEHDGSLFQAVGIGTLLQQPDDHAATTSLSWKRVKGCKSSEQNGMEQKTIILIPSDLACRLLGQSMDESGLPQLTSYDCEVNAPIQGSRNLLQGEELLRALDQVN
Sequence of Hepatocyte nuclear factor 6 (Homo sapiens) (Q9UBC0 whole entry, looked up): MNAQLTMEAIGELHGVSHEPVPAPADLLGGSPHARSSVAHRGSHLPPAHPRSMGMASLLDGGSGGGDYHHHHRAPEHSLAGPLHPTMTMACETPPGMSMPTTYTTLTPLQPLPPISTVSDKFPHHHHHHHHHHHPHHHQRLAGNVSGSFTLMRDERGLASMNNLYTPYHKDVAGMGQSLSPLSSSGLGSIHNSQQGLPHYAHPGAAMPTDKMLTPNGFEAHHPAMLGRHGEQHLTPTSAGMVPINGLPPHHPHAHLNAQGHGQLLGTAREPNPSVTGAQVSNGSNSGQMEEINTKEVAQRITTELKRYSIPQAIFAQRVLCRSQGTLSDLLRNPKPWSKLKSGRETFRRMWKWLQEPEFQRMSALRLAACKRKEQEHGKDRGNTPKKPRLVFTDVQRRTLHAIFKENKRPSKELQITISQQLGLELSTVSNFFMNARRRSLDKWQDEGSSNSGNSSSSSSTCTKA
Sequence of Signal transducer and activator of transcription 3 (Homo sapiens) (P40763 whole entry, looked up, the tested form may be a part): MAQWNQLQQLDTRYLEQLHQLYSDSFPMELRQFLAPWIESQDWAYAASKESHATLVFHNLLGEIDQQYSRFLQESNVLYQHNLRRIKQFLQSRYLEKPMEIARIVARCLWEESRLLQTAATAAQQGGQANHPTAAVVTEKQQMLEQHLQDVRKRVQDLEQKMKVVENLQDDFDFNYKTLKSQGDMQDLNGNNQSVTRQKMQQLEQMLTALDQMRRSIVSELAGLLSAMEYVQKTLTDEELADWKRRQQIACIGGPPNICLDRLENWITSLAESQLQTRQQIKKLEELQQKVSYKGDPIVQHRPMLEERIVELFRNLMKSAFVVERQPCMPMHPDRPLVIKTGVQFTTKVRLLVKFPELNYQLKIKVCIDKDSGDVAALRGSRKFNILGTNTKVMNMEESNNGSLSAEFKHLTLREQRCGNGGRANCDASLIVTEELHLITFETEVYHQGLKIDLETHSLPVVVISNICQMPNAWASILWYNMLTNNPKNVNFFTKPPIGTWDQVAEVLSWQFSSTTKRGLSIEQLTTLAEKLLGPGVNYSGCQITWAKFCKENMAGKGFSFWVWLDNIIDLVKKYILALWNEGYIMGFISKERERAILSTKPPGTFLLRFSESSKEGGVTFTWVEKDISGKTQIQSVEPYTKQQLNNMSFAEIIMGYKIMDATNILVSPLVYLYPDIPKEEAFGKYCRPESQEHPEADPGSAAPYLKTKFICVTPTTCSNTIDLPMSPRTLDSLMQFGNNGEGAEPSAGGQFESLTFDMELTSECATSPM
Sequence of Paired box protein Pax-6 (Homo sapiens) (P26367 whole entry, looked up): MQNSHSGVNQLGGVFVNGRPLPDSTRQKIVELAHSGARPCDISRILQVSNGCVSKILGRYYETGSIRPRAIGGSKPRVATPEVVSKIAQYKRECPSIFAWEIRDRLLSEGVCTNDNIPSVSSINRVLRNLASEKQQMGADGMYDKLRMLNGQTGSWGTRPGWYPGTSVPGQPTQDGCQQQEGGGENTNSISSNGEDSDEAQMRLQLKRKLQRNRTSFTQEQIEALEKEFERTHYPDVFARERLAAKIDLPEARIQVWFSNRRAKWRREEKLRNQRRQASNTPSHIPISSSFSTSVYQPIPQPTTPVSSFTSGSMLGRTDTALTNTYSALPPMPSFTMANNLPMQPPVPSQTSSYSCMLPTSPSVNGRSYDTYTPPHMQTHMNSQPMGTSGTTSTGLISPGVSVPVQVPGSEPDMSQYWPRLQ
Sequence of Heat shock factor protein 1 (Homo sapiens) (Q00613 whole entry, looked up): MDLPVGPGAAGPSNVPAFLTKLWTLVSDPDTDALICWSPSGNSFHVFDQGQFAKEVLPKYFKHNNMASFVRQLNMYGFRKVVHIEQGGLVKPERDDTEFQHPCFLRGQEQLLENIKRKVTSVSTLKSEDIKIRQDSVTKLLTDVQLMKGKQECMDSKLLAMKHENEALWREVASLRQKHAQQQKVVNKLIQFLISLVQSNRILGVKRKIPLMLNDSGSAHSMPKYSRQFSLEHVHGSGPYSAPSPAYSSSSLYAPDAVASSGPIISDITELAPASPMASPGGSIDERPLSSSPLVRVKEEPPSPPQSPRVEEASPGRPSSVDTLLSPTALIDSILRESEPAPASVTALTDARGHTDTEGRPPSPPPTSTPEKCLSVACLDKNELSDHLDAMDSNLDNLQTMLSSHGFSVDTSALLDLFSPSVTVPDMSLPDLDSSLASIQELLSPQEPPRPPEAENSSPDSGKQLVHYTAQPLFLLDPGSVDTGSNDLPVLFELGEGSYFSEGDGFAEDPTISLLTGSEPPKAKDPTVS

CCOP(=S)(OCC)O/N=C(\C#N)c1ccccc1
active: [3] 67.2 µM | [7] 2.2 µM | [8] 7.85 µM
not listed: [19] | [20]
inactive: all other assays above

BrCCCCBr
not listed: [8] | [18] | [19] | [20]
inactive: all other assays above

CCCCCCCCCCCCc1cccc(S(=O)(=O)O)c1
active: [7] 17.9 µM
not listed: [5] | [8] | [9] | [18]
inactive: all other assays above

O=C(O)c1cc(I)cc(I)c1I
active: [7] 30.3 µM | [8] 27.8 µM
not listed: [5]
inactive: all other assays above
